# Source: PubChem BioAssay (National Center for Advancing Translational Sciences (NCATS))
# This excerpt belongs to a sample that is enriched for hits.
# Pf Dd2 growth – blocks in vitro growth of P. falciparum Dd2; P. falciparum Dd2 growth, SYBR Green, 72 h; Potency, µM (series often up to 28.9 µM), for inactives: at the highest dose activity, negative = inhibition, usual class: inhibitors; actives 4.3% (n = 120,000); AID 1347417; active = well fitted inhibition curve with a large enough effect;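 also: plate controls were DMSO vehicle for no effect and reference drug for full effect; nearly all actives have a fitted effect of over 65% in size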
#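 Readout: SYBR Green fluorescence, 485 nm excitation, 535 nm emission, after ~16 h lysis at 37C. Before that, Dd2-infected red cells (2.5% hematocrit) grew 72 h with compound, 29 uM top final concentration.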
# Active calls of the source: *; i = inactive; [ ] = another dose, or the depositor's remark. Potency is read from the fitted curve at half-maximal effect.
SMILES,Pf Dd2 growth
Cc1ccc(NC(=O)c2ncoc2-c2ccco2)cc1Cl,9.9%
CCCC(=O)N1Cc2ccccc2CC2(CCN(C)C2)C1 (centres undefined),11.2µM*
CC(C)=CCn1c(-c2ccccc2Cl)cn2cc(C(=O)NCC(C)O)nc2c1=O (centres undefined),10µM*
COc1cc(SC)ccc1C(=O)N[C@H]1CCN2C(=O)N(c3ccc(C)cc3)C(=O)[C@@H]2C1,-3.2%
COc1ccc([C@@H](NC(=O)c2scc3c2CCCC3)C2CC(O)C2)cn1 (some centres undefined),-18.0%
CC(C)(C)OC(=O)N1CCC(c2c(C(=O)N3CCOCC3)cnn2-c2cccc(F)c2)CC1,12.0%
COCC1CN(S(=O)(=O)c2cccnc2)CC12CCNCC2 (centres undefined),21.1%
CCc1nc2c(c(-c3ccc(Cl)cc3)n1)CN(Cc1ccc(OC)cc1)CC2,11.2µM*
COCCN(C)C[C@H]1C[C@H](CO)CN(C(=O)CN2CCc3ccccc3C2)C1,-20.1%
CCCn1c(CCC(=O)Nc2cccc(CC)c2)nc2cccnc21,-7.5%
Clc1ccccc1C1Cn2cnc(-c3nc(-c4cccnc4)no3)c2CO1 (centres undefined),4.47µM*
COC[C@@H]1CN(c2cnccn2)C[C@H]1C(=O)NCc1ccccc1OC,-43.6%
N#Cc1cccc(-c2cn3c(n2)N(C(=O)c2cccc(F)c2)CCC3)c1,-14.4%
O=C1CCN(C(=O)C2CCN(S(=O)(=O)c3ccccc3)CC2)CCCCCCN1,16.4%
CN(CC(O)COc1cccc(CNCCOc2ccccc2)c1)C1CCCCC1 (centres undefined),4.47µM*
COCCN1CCNc2cc(-c3ccc(Oc4ccccc4)cc3)ncc2C1,-17.0%[44.1 µM]
CN1c2cc(C(=O)N3CCN(c4ccccc4F)CC3)ccc2C(=O)N2CCCCCC21 (centres undefined),-9.1%
Cc1noc(-c2ccco2)c1C(=O)NCc1ccc(F)cc1F,i
O=C(C1CC1)N1CCC2(CC1)NCCc1c2[nH]c2ccccc12,-13.6%
O=C1CCN(S(=O)(=O)c2cccc(F)c2)CCCC(CO)CCN1 (centres undefined),10.0%
O=C(c1ccc2c(c1)OCO2)N1CCC(N2CCOC2=O)CC1,16.0%
Cn1cccc1C(=O)N[C@H]1CCN2C(=O)N(c3cccc(F)c3)C(=O)[C@@H]2C1,-10.5%[44.1 µM]
CC(=O)N1CCc2c(sc3c2c(=O)n(-c2cc(Cl)ccc2C)c(=O)n3Cc2ccccc2F)C1,10µM*
CN1c2cc(C(=O)Nc3cc(F)ccc3F)ccc2C(=O)N2CCCCCC21 (centres undefined),-13.2%
Cc1c(C(=O)NCCN(C)C)oc2c1-c1nn(Cc3cccc(Cl)c3)cc1CC2,-6.9%
SMILES,Pf Dd2 growth
CCCN(CC1CCOC1)S(=O)(=O)c1cc(F)ccc1OC (centres undefined),i[5.79 µM]
O=C(CC1CCCCC1)N1CCCC(c2noc(COc3ccccc3F)n2)C1 (centres undefined),i
OC1(CN2CCN(c3ccc(F)c(Cl)c3)CC2)CCCNC1 (centres undefined),7.94µM*
Cc1ccc(-n2ncc(C(=O)NCc3ccccn3)c2C2CCN(C(=O)OC(C)(C)C)CC2)c(C)c1,i
COc1ccccc1C(=O)N[C@H]1[C@H](O)[C@H](O)C[C@@H]1c1ccc(C(F)(F)F)cc1,i
O=[S+]([O-])(c1cccnc1)c1nnn2c1nc(NC1CCCC1)c1ccccc12,-0.9%
O=C(O)C[C@@H]1CCN(C(=O)C(=O)O)C[C@@H]1CC1=NCCc2ccccc21,36.1%[44.1 µM]
CO[C@H]1C(=O)N(C(C)C)[C@H]1C1CCN(C(=O)CCc2ccccc2)CC1,-21.4%
O=C(CCc1ccc(O)cc1)N1CCC2(CCNCC2)CC1,13.8%
CCC(=O)N(C1CCOCC1)C1CCN(Cc2ccc(C)cc2C)CC1,-22.2%
COc1cccc(NC(=O)Nc2ccc3nc(N4CCN(C)CC4)cc(C)c3c2)c1,2.51µM*
O=C(c1cccc(OC(F)(F)F)c1)N1CCCC1c1nncn1Cc1ccncc1 (centres undefined),-0.9%
COc1cc2cc(CN3CCC[C@@H]3CO)c(-c3cccc(Cl)c3)nc2cc1OC,12.6µM*
CN1C(=O)CC(C(=O)O)C12CCN(C(=O)c1ccc3c(c1)CCC3)CC2 (centres undefined),-13.1%
COc1ccccc1C1NC(=O)N(CC2CC2)C2=C1C(=O)OC2 (centres undefined),-26.2%
COC[C@@H]1[C@H](C(=O)Nc2ccc(F)cc2F)CCC(=O)N1C,1.1%
CNC(=O)C(C)(C)N1CCC[C@H]1C(=O)NC1CCCC1,38.8%[44.1 µM]
O=[S+]1([O-])NC2(CCN(CC3CCCCC3)CC2)CNc2ccccc21,i
COc1ccc(C(=O)N2CCCC3(COc4ccccc4C(=O)N3)C2)cc1 (centres undefined),-11.2%
Cc1ncc(CO)c(CN2CCCC3(Cc4ccccc4CNC3=O)C2)c1O (centres undefined),-3.1%
CN(C)c1cccc(C(=O)N2CCC(c3c[nH]c4ccccc34)(c3c[nH]c4ccccc34)CC2)c1,3.98µM*
Cc1ccc(-c2nc3c(cnn3-c3ccccc3)c(=O)n2-c2ccc(Cl)cc2)cc1,i
CS(=O)(=O)N1CCC(C2CCN(C(=O)c3ccc(F)c(Cl)c3)C2)CC1 (centres undefined),-13.2%
CC(C)CC(=O)N1CCC2(C1)C(=O)N(C)c1ccccc12 (centres undefined),4.2%
CCc1ccc(NC(=O)N2CCC(N3CC4CC(C3)[C@H]3CCCC(=O)N3C4)CC2)cc1 (some centres undefined),-6.3%
SMILES,Pf Dd2 growth
CC(C)C[C@H](CO)NC(=O)C[C@@H]1c2nc(NC(=O)C(C)(C)C)sc2C[C@@H]2[C@](C)(CO)[C@H](O)CC[C@]21C,8.91µM*
COc1ccc(CN2CCn3c(nn(-c4ccc(F)cc4F)c3=O)C2)cc1,-0.5%
COc1ccc(C(=O)N2CCCC(n3cc(-c4nc(C5CC5)no4)nn3)C2)cc1F (centres undefined),i
COc1cccc(-c2nc3c(c(SCC(=O)Nc4cc(C)ccc4C)n2)Cc2c(CO)cnc(C)c2O3)c1,40.6%
CCCCNC(=O)c1cn(C)c2ccc(S(=O)(=O)N3CCCC3)cc2c1=O,-4.7%
CCc1nnsc1C(=O)N1CCc2nc(NC)nc(C(=O)N3CCCC3)c2C1,-6.5%
COCCn1cnc2ccc(OCc3ccc(C(F)(F)F)cc3)nc2c1=O,-2.4%[44.1 µM]
COCC(=O)NC1CCC12CCN(C(=O)Cc1cccc(F)c1)CC2 (centres undefined),-10.7%
CCN(C)C(=O)Cn1ncc(N2CCOC(CCN)C2)cc1=O (centres undefined),-0.4%
Cc1ccc(-c2c(C(=O)N(C)Cc3ccccc3)oc(=O)c3ccccc23)cc1,-12.5%
Cn1ccc(C(=O)N2CCC3(CC2)OC(=O)N(Cc2ccccc2)C3(C)c2ccccc2)n1 (centres undefined),i
CCOc1ccc(NC(=O)c2sc3nc4n(c(=O)c3c2C)CCCC4)cc1,-8.9%
COc1cc(Cl)c(C)cc1NC(=O)c1ccc(CN2C(=O)CCn3nc(C)cc32)cc1,-3.4%
Cc1nn(C)c(C)c1CCC(=O)NC1CCc2n[nH]c(=O)n2CC1 (centres undefined),i
CS(=O)(=O)N1CCC(N2C(=O)C(OCC3CC3)C23CCCCC3)CC1 (centres undefined),-19.9%
COc1ccc(NC(=O)N[C@H]2C[C@@H](c3nc(-c4ccc(F)cc4)no3)N(C)C2)cc1,i
Cc1ccccc1NC(=O)N1CCC(CCNC(=O)C2CCC2)CC1,3.9%
CCc1ccc(NC(=O)CSc2nc(-c3ccccc3)no2)cc1,2.51µM*
O=C1NC2(CCN(Cc3ccc(F)cc3)CC2)COc2ccccc21,3.16µM*
